The record followed here is ChEMBL document CHEMBL1961873, “Compounds: GSK PKIS; Assays: Nanosyn kinase panel” (2012).

For experiment [1], the target named is T1, Serine/threonine-protein kinase D2 (Homo sapiens) (UniProt Q9BZL6).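 Note: mean value of PRKD2 inhibition, from the GSK PKIS screening panel.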
T1 sequence (whole entry): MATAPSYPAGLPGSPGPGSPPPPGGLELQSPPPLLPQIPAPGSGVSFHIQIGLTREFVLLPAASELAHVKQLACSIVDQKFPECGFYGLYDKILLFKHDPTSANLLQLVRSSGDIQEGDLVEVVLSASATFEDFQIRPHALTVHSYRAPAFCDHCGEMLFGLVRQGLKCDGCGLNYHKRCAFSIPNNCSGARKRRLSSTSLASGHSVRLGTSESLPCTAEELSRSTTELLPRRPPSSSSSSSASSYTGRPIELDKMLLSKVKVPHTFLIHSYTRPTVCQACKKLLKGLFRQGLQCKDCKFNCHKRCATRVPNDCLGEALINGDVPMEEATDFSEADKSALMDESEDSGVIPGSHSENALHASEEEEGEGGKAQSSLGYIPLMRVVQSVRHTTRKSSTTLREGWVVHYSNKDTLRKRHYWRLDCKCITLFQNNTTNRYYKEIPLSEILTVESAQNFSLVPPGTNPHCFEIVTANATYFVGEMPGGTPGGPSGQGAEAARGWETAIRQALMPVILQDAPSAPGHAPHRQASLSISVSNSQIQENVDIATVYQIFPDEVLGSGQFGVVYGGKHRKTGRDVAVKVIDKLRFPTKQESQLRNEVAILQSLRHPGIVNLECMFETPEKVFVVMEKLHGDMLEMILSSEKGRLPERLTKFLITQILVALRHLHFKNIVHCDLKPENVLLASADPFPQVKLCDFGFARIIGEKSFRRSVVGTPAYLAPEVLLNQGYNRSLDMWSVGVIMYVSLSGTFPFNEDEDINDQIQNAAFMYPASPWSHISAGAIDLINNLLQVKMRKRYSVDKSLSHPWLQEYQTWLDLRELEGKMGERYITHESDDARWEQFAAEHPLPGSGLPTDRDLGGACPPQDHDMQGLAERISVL
The settings on record: at 1 µM.

Experiment [2] addresses T2, Serine/threonine-protein kinase D3 (Homo sapiens) (UniProt O94806).
T2 sequence (whole entry): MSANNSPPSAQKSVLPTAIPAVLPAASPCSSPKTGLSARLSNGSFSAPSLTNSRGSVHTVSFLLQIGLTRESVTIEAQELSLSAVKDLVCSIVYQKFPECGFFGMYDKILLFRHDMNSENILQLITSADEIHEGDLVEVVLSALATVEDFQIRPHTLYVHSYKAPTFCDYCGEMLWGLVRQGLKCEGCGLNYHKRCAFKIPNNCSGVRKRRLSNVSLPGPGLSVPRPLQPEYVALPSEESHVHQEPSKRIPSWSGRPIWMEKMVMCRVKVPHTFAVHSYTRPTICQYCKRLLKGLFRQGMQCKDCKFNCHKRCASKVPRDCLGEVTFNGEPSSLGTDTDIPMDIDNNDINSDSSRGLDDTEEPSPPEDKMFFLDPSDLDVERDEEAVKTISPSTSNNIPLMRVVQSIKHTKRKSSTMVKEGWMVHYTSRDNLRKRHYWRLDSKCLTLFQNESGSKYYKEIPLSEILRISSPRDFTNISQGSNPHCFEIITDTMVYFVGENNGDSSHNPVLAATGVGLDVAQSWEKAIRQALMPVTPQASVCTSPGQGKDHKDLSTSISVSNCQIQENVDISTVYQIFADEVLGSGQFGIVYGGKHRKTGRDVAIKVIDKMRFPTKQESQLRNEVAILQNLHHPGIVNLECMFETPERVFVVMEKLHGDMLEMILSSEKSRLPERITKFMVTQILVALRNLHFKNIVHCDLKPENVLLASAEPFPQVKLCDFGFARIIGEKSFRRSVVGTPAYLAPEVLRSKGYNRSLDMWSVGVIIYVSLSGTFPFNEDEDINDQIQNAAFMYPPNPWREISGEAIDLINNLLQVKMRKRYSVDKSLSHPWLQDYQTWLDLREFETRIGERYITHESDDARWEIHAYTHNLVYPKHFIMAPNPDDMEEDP
Conditions: at 0.1 µM.

The target in experiment [3] is T2, Serine/threonine-protein kinase D3 (Homo sapiens). Conditions: at 1 µM.
For experiment [4], the target named is T3, cGMP-dependent protein kinase 1 (Homo sapiens) (UniProt Q13976).
T3 sequence (whole entry): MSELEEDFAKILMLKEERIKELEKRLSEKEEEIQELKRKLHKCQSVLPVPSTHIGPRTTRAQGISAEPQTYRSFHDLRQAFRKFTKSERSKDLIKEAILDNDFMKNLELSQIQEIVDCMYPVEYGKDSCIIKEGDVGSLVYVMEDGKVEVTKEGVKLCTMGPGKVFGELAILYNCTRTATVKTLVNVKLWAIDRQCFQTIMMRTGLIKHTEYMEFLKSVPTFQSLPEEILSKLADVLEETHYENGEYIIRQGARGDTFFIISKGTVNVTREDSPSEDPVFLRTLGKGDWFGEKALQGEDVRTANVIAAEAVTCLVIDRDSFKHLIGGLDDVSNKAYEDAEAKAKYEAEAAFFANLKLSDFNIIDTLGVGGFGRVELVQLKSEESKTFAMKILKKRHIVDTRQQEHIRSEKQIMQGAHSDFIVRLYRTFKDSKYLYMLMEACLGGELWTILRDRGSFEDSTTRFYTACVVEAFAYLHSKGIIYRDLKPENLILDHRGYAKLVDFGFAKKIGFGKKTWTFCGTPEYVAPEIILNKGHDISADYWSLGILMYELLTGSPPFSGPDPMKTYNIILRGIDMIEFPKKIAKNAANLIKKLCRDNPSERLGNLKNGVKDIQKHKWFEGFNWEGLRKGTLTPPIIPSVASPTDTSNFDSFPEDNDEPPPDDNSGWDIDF
The settings on record: at 0.1 µM.

The target in experiment [5] is T3, cGMP-dependent protein kinase 1 (Homo sapiens). Conditions: at 1 µM.
For experiment [6], the target named is T4, cGMP-dependent protein kinase 2 (Homo sapiens) (UniProt Q13237).
T4 sequence (whole entry): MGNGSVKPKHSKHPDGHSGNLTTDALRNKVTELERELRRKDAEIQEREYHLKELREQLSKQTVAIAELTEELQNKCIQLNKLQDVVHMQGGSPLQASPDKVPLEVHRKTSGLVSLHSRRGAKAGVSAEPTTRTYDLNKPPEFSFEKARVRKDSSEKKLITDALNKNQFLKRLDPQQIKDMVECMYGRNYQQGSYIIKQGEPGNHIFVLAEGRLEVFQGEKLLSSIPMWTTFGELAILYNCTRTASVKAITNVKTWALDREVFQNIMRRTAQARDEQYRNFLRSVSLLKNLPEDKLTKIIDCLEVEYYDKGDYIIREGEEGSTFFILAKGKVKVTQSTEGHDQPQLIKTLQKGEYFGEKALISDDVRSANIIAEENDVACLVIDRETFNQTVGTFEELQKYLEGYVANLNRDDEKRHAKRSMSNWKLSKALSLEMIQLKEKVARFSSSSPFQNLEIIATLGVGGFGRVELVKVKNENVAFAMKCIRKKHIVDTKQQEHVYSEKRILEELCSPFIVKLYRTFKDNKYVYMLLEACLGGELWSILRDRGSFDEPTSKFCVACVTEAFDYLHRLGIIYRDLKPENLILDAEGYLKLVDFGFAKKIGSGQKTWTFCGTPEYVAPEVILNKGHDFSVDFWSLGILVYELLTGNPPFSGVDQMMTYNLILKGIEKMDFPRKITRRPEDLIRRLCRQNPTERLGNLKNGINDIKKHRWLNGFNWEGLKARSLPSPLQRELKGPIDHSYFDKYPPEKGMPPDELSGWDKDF
The settings on record: at 0.1 µM.

In experiment [7] the target is T4, cGMP-dependent protein kinase 2 (Homo sapiens). The settings on record: at 1 µM.
Experiment [8] concerns the target T5, cAMP-dependent protein kinase catalytic subunit PRKX (Homo sapiens) (UniProt P51817).
T5 sequence (whole entry): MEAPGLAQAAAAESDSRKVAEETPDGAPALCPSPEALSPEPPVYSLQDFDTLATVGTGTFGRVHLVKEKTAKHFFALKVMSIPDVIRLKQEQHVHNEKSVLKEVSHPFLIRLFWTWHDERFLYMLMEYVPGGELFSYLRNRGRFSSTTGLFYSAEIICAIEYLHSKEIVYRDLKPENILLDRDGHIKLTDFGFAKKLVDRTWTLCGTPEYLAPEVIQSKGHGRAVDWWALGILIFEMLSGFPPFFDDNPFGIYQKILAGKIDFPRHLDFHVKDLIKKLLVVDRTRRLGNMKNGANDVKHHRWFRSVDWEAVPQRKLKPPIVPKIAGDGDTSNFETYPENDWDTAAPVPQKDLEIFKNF
The settings on record: at 0.1 µM.

Experiment [9] has as its target T5, cAMP-dependent protein kinase catalytic subunit PRKX (Homo sapiens). The settings on record: at 1 µM.
Experiment [10] has as its target Rho-associated protein kinase 1 (Homo sapiens) (UniProt Q13464). Conditions: at 0.1 µM.
Experiment [11] shares this target. Conditions: at 1 µM.
The target in experiment [12] is Rho-associated protein kinase 2 (Homo sapiens) (UniProt O75116). Conditions: at 0.1 µM.
For experiment [13] the target is unchanged. The settings on record: at 1 µM.
For experiment [14], the target named is Ribosomal protein S6 kinase alpha-1 (Homo sapiens) (UniProt Q15418). Conditions: at 0.1 µM.
Experiment [15] has the same target. The settings on record: at 1 µM.
For experiment [16], the target named is Ribosomal protein S6 kinase alpha-3 (Homo sapiens) (UniProt P51812). Conditions: at 0.1 µM.
Experiment [17] shares this target. The settings on record: at 1 µM.
The target in experiment [18] is Ribosomal protein S6 kinase alpha-2 (Homo sapiens) (UniProt Q15349). The settings on record: at 0.1 µM.
Experiment [19] has the same target. The settings on record: at 1 µM.
For experiment [20], the target named is Ribosomal protein S6 kinase alpha-6 (Homo sapiens) (UniProt Q9UK32). The settings on record: at 0.1 µM.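 Note: reported value is the mean inhibition of RSK4, from the GSK PKIS kinase inhibitor screen.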
Sequence of Ribosomal protein S6 kinase alpha-6 (Homo sapiens) (Q9UK32 whole entry): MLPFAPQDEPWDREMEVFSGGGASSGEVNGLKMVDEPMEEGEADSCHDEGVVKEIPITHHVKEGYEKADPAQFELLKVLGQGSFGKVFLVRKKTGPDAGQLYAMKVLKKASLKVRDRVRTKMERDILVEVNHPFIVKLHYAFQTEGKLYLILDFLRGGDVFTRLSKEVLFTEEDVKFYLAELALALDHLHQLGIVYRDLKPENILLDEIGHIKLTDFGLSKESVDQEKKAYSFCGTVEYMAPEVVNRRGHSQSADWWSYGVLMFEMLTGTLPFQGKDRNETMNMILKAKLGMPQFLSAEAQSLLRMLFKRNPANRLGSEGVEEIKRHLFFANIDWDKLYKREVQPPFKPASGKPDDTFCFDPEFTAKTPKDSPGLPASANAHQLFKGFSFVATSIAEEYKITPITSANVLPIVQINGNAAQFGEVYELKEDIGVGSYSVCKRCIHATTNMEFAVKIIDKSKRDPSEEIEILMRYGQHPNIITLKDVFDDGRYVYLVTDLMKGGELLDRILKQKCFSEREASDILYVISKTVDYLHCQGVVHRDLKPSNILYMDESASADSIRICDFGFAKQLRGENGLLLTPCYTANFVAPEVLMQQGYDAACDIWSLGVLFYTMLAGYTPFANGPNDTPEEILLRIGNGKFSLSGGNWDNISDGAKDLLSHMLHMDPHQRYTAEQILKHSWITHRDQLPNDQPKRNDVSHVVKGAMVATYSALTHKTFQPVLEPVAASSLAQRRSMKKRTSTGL

Sequence of Ribosomal protein S6 kinase alpha-3 (Homo sapiens) (P51812 whole entry): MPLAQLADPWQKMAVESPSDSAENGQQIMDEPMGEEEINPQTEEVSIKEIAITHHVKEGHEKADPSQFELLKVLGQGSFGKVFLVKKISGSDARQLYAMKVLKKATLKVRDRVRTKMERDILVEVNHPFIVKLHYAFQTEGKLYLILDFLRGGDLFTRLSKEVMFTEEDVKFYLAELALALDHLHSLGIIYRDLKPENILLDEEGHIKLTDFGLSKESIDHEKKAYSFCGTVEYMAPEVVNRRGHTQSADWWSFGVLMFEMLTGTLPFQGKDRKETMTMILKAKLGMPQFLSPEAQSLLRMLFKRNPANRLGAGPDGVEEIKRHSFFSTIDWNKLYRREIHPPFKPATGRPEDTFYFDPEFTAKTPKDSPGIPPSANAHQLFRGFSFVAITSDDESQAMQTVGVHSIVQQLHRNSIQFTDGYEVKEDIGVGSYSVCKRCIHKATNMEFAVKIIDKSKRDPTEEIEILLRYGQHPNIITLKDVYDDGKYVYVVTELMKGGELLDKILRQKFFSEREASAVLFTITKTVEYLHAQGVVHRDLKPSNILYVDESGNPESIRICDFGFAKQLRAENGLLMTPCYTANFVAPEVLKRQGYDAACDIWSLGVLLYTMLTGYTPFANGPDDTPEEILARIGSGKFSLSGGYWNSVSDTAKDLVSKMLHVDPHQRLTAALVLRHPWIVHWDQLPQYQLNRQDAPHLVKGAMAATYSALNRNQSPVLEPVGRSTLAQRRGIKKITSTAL
Sequence of Rho-associated protein kinase 2 (Homo sapiens) (O75116 whole entry, looked up): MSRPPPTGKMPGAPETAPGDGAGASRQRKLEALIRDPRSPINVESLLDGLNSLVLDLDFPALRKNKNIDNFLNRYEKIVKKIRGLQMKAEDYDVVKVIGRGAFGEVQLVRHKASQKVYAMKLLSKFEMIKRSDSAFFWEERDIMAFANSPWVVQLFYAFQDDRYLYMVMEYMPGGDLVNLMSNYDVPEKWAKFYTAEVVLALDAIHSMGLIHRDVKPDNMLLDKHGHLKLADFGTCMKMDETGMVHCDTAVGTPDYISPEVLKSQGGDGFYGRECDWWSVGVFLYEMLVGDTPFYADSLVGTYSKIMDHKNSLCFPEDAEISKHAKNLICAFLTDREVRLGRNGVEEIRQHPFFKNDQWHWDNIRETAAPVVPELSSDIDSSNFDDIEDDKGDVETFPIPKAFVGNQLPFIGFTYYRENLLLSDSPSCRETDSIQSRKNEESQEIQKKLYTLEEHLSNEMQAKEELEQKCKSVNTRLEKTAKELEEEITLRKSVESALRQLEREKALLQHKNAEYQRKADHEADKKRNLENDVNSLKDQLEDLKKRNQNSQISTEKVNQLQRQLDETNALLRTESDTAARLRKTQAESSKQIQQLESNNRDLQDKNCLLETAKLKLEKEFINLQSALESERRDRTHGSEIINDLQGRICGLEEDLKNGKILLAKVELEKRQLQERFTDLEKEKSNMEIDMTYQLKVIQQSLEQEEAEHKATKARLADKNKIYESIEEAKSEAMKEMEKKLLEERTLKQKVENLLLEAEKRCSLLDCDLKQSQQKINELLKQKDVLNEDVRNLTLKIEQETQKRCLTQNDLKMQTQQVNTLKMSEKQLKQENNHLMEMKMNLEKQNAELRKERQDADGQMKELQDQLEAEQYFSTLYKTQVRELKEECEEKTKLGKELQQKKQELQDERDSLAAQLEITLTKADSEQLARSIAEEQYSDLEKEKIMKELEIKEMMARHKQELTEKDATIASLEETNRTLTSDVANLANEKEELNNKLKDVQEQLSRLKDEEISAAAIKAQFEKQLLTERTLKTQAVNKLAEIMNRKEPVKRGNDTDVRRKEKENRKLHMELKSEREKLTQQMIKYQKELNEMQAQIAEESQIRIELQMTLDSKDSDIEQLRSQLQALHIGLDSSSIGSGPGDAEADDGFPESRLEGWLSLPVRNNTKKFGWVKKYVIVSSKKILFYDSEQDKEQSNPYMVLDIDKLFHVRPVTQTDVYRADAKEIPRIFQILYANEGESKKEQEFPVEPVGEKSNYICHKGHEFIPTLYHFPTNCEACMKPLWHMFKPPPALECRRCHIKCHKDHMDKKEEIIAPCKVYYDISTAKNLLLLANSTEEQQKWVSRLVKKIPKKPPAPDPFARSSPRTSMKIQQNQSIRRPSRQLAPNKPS
Sequence of Rho-associated protein kinase 1 (Homo sapiens) (Q13464 2-1354 limits assumed): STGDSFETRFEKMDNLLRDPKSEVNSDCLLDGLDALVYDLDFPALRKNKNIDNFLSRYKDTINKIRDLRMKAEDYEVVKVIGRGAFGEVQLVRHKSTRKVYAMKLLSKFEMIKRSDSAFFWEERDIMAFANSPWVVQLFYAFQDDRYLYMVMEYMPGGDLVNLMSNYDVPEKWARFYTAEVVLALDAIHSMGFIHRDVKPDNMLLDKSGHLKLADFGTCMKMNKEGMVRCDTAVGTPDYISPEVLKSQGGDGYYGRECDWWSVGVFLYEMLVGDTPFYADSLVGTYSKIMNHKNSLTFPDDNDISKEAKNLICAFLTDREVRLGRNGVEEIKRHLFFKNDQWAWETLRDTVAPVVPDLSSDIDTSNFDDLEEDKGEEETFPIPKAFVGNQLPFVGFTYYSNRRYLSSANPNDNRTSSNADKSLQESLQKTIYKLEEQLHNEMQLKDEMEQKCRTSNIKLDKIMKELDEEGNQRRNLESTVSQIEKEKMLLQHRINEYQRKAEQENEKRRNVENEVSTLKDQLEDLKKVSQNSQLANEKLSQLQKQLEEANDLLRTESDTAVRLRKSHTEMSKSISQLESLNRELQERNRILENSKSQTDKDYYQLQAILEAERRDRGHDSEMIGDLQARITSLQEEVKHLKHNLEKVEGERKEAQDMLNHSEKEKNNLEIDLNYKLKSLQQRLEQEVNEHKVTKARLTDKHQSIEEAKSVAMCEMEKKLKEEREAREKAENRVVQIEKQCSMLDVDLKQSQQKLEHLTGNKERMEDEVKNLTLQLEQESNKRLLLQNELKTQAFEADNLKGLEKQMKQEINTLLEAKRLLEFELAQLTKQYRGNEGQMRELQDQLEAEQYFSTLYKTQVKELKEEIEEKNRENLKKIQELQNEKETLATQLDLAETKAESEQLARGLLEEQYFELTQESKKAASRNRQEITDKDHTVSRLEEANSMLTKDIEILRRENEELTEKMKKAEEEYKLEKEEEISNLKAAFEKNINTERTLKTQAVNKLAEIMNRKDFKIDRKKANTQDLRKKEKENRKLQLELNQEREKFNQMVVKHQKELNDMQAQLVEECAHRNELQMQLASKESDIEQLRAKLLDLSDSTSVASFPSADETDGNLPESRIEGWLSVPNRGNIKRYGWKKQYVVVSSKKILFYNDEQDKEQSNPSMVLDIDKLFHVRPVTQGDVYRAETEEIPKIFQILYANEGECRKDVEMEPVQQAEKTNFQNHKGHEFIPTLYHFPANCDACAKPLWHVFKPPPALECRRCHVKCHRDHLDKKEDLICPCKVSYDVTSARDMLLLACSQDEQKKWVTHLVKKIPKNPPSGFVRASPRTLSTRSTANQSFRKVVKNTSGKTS
Sequence of Ribosomal protein S6 kinase alpha-2 (Homo sapiens) (Q15349 whole entry): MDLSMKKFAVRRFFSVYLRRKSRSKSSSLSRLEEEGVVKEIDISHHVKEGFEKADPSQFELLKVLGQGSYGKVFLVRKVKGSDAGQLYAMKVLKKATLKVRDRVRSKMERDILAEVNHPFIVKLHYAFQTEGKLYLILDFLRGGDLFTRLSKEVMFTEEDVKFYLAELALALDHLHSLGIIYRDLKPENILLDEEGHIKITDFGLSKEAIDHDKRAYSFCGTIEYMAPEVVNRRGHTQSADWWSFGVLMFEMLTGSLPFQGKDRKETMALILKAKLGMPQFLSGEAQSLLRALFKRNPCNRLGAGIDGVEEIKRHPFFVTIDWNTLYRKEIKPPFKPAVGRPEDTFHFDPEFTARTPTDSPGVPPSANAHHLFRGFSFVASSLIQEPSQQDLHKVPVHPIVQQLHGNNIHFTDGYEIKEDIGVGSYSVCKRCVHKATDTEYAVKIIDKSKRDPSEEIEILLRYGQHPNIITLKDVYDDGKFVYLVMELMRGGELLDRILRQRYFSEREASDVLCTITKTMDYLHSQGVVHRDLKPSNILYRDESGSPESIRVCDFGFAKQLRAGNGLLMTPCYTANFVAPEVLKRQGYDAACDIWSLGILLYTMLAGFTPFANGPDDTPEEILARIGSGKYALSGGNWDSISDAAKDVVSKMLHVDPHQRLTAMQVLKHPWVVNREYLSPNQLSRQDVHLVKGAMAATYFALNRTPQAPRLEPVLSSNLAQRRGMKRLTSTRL

On to `O=C(O[C@H]1CN[C@H](C#Cc2cc3ncnc(Nc4ccc(OCc5cccc(F)c5)c(Cl)c4)c3s2)C1)N1CCOCC1`, for which the inhibition in experiment [1] came out at 6.01%; in [2] it was 6.55%; in experiment [3] it was 6.45%; in experiment [4], 3.08%; in experiment [5] it was 7.14%; in [6], 3.07%. For the same compound, the inhibition in [7] was found to be 4.91%; in [8], 3.17%; in experiment [9] it was 6.34%; in [10], 0.81%; in [11], 1.71%; in [12], 4.15%. Moreover, the inhibition turned out to be 8.38% in experiment [13]; 1.45% in experiment [14]; 6.91% in experiment [15]; 1.55% in experiment [16]; 5.86% in [17]; 2.72% in experiment [18]. Moreover, the inhibition in experiment [19] amounted to 3.4%; in [20], 2.22%.

As to `N#Cc1cccc(Nc2ncc(-c3ccccc3)o2)c1`, the inhibition in experiment [1] was 2.25%; in experiment [2], 1.91%; in [3], 1.02%; in experiment [4] it was -0.54%; in experiment [5] it was 3.32%; in [6], 0.03%. In addition, the inhibition was 1.45% in [7]; 1.09% in [8]; 2.62% in [9]; 0.04% in [10]; 0.71% in [11]; 2% in [12]. The inhibition in [13] is 6.5%; in experiment [14], 0.19%; in [15], 3.79%; in experiment [16] it was 0.02%; in [17], 1.64%; in experiment [18], 1.14%. Further, the inhibition in experiment [19] is 1.32%; in [20], -0.19%.

Consider `CC(C)c1ccc(-c2cc(-c3c[nH]nc3-c3ccccn3)ccn2)cc1`, for which the inhibition in experiment [1] was 10.9%; in experiment [2], 1.32%; in [3], 5.01%; in [4], 2.03%; in experiment [5], 2.34%; in experiment [6], -0.11%. In addition, the inhibition in experiment [7] was 2.04%; in experiment [8], -0.13%; in [9] it was -0.45%; in experiment [10] it was 0.38%; in experiment [11], 1.96%; in experiment [12] it was 0.45%. Also, the inhibition in experiment [13] is 1.63%; in experiment [14] it was -0.37%; in experiment [15], 1.19%; in experiment [16], -0.1%; in experiment [17] it was 0.24%; in experiment [18], 1.17%. The inhibition is 1.83% in experiment [19] and 0.05% in [20].

A word on the inhibition: it is the relative decrease from the control value, in per cent.
